This is a sample that favours compounds with a hit; in the whole collection about 2.5% have one here.
MEKK2 WT-MEK5: raises or lowers MEK5 binding to wildtype human MEKK2 PB1 domain. Q9Y2U5. bead flow cytometry, Alexa488-MEK5 binding to MEKK2 WT; actives lie on both sides. binding response (% of control), % at 10 µM. hit rate 1.1% among 290,000; in the data active = binding response below about 67% or above about 130%
MEKK3 PB1 HTS: modulators (inhibitors or enhancers) of MEK5 binding to human MEKK3 PB1 domain | binding response (% of control), % at 10 µM | bead-based flow cytometry, Alexa488-MEK5 binding to MEKK3; actives lie on both sides; 0 = blocked by unlabeled MEK5, 100 = vehicle | hit rate 1.4% among 290,000;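 active = binding response more than 3 SD above or below the average of its plate-row segment, actives on both sides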;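 also: Alexa488 bead fluorescence after subtracting the streptavidin-only scavenger bead signal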
GRK2 inh: inhibitors of human GRK2 displacing RNA aptamer. inhibition of aptamer binding, % at 10 µM. P25098. hit rate 0.59% among 330,000. bead flow cytometry, FAM-aptamer displacement from GRK2. AID 488847;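 active = inhibition of aptamer binding above 40%, roughly 3 SD of noise, on plates passing a quality check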;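 also: median bead fluorescence of bound FAM aptamer so fluorescent compounds give negative values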
Target sequence (P25098 whole entry, looked up): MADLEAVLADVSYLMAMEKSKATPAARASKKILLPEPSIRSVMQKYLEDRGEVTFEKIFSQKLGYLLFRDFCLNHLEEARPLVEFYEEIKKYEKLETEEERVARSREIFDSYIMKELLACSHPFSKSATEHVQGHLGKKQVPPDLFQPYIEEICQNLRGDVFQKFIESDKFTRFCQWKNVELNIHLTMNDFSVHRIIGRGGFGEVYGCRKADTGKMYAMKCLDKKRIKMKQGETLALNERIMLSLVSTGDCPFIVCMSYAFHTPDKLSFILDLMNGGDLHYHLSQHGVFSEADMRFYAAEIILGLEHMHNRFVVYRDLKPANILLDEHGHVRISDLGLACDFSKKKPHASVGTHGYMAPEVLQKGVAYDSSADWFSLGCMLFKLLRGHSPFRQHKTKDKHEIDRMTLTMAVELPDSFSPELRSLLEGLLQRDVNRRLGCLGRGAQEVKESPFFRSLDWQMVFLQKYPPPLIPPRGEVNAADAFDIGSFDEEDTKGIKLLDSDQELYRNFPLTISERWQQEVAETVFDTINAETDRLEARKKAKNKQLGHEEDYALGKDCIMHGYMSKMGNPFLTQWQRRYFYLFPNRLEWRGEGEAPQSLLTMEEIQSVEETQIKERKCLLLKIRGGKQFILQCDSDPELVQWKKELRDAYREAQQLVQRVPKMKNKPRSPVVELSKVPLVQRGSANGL
MEKK2 mut-MEK5: signal of MEK5 binding to mutant human MEKK2 PB1 domain | percent response, % at 10 µM | hit rate 0.35% among 290,000 | bead flow cytometry, Alexa488-MEK5 binding to MEKK2 mutant | AID 1530; in the data active = percent response above about 24%, passing the limit was not always enough
MEKK2wt confirm: raises or lowers MEK5 binding to wildtype human MEKK2, retest; hit rate 2.4% among 5,900; binding response (% of control), % at 10 µM; bead flow cytometry, Alexa488-MEK5 binding to MEKK2 WT; actives lie on both sides; shares compounds with MEKK3 PB1 HTS; in the data active = binding response below about 16% or above about 210%; inactive = in between
MEKK2mut confirm: signal of MEK5 binding to mutant human MEKK2, retest; shares compounds with MEKK3 PB1 HTS; bead flow cytometry, Alexa488-MEK5 binding to MEKK2 mutant; percent response, % at 10 µM; hit rate 2% among 5,900; in the data active = percent response mostly above about 71%, no sharp cut-off; inactive = mostly below about 38%;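 also: higher means compound restores mutant binding toward wildtype level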
MEKK3-MEK5 inh: MEKK3-MEK5 PB1 inhibition, single concentration confirmation; shares compounds with MEKK3 PB1 HTS; AID 1894; binding response (% of control), % at 10 µM; hit rate 1.8% among 5,900; bead flow cytometry, Alexa488-MEK5 binding to MEKK3; hits give low values;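 active = binding response below 72% of control, or above a set upper limit, though filed actives all read lower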;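 also: lower values mean stronger disruption of MEK5 binding to MEKK3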
Of the large screens only hits and unclear results are named; the others gave an inactive call (follow-up assays come after a bar, where shown); [ ] = another dose, or the depositor's remark.

Cc1c(Cl)cnc(NC(=O)CSc2nncs2)c1Cl	MEKK3 PB1 HTS 144.0 (no result: GRK2 inh) | MEKK2wt confirm inactive | MEKK2mut confirm inactive | MEKK3-MEK5 inh inactive
N/C(=N\NS(=O)(=O)c1ccccc1)c1ccccn1	none (no result: MEKK2 WT-MEK5, MEKK3 PB1 HTS, MEKK2 mut-MEK5)
COC(=O)c1c(NC(=O)COc2ccc(Cl)cc2)sc2c1CC(C)(C)NC2(C)C	MEKK2 WT-MEK5 186, MEKK2 mut-MEK5 49 | MEKK2wt confirm inactive | MEKK2mut confirm inactive | MEKK3-MEK5 inh inactive
CCOc1ccc(N=C(/C(C(=O)C(=O)N2CCOCC2)=C(/O)c2ccccc2)c2ccccc2)cc1	MEKK3 PB1 HTS 49[inhibitor] | MEKK2wt confirm inactive | MEKK2mut confirm inactive | MEKK3-MEK5 inh inactive
CCCn1c(N)c(N(CCOC)C(=O)c2cc(-c3ccco3)nc3ccccc23)c(=O)[nH]c1=O	none
COC(=O)[C@H](Cc1ccccc1)NC(=O)NC(C)CCc1ccccc1 (stereo partly drawn)	none
Cc1ccc(N(C)C(=O)C2CCCN2S(=O)(=O)c2ccc3c(c2)n(C)c(=O)c(=O)n3C)cc1 (stereo not drawn)	MEKK3 PB1 HTS 57[inhibitor] | MEKK2wt confirm inactive | MEKK2mut confirm inactive | MEKK3-MEK5 inh inactive
O=C(NC1CCCC1)c1ccc(S(=O)(=O)N2CCOCC2)cc1	MEKK3 PB1 HTS 131 | MEKK2wt confirm inactive | MEKK2mut confirm inactive | MEKK3-MEK5 inh inactive
COc1ccc(C(C(=O)NC2CCCCC2)N(C(=O)c2sc(C)nc2C)c2ccccc2)cc1 (stereo not drawn)	none
CCCCOc1ccc(Cl)cc1Nc1nc(NCCO)nc(N2CCCC2)n1	MEKK2 WT-MEK5 141 | MEKK2wt confirm inactive | MEKK2mut confirm inactive | MEKK3-MEK5 inh inactive
Oc1ccc(/C=N/N=C(c2ccccc2)c2ccccc2)c(O)c1O	none
CCC(C)Nc1nc2c(c(=O)n(C)c(=O)n2C)n1C (stereo not drawn)	none
On1c(-c2ccccc2Cl)nc2ccccc21	MEKK3 PB1 HTS 132 | MEKK2wt confirm inactive | MEKK2mut confirm inactive | MEKK3-MEK5 inh inactive
Cc1ccc(NC(=O)CCn2cnc3ccccc3c2=O)c(C)c1	none
CCCCn1cnc2c(c(-c3ccccc3)c(-c3ccccc3)n2Cc2ccco2)c1=N	none
Cn1cnc2c1c(=O)n(Cc1ccccc1)c(=O)n2C	none
O=c1cc(CN2CCCCC2)nc(C2CC2)[nH]1	none
O=C(CSc1nc2ncc(Br)cc2[nH]1)c1ccc([N+](=O)[O-])cc1	MEKK3 PB1 HTS 132 | MEKK2wt confirm inactive | MEKK2mut confirm inactive | MEKK3-MEK5 inh inactive
Cc1ccc(NCC(=O)N/N=C/c2cccc(Oc3ccccc3)c2)cc1	MEKK3 PB1 HTS 134 | MEKK2wt confirm inactive | MEKK2mut confirm inactive | MEKK3-MEK5 inh inactive
CN(C)CCCN(C(=O)c1ccc2c(c1)CCCC2)c1nc2c(F)cccc2s1	none
Cc1ccc(CSc2nnc(-c3ccc(NS(=O)(=O)c4ccccc4)cc3)o2)cc1	MEKK2 WT-MEK5 26[inhibitor], MEKK3 PB1 HTS 21[inhibitor] | MEKK2wt confirm inactive | MEKK2mut confirm inactive | MEKK3-MEK5 inh inactive
O=C(/C=C/c1cc[n+](CC(=O)c2ccc3cccc4c3c2CC4)cc1)c1ccc2cccc3c2c1CC3	MEKK3 PB1 HTS 70[inhibitor], GRK2 inh 94 | MEKK2wt confirm inactive | MEKK2mut confirm inactive | MEKK3-MEK5 inh inactive
CC(=O)OCCCNc1cc(Sc2ccc(Cl)cc2)c2nonc2c1[N+](=O)[O-]	MEKK3 PB1 HTS 132 | MEKK2wt confirm inactive | MEKK2mut confirm inactive | MEKK3-MEK5 inh inactive
COc1ccc2nc(NC(=O)c3sc4nc(C)cc(C)c4c3N)sc2c1	MEKK3 PB1 HTS 48[inhibitor] | MEKK2wt confirm inactive | MEKK2mut confirm inactive | MEKK3-MEK5 inh inactive
O=S(=O)(Nc1nc2ccccc2nc1NCC1CCCO1)c1ccccc1 (stereo not drawn)	MEKK3 PB1 HTS 53.0[inhibitor] | MEKK2wt confirm inactive | MEKK2mut confirm inactive | MEKK3-MEK5 inh inactive
CCC1SC2=NC(C)=C(C(=O)OCCOC)C(/C=C/c3ccccc3OC)N2C1=O (stereo not drawn)	MEKK3 PB1 HTS 124.0 | MEKK2wt confirm inactive | MEKK2mut confirm inactive | MEKK3-MEK5 inh inactive
N#Cc1c(-c2ccco2)cc(-c2ccccc2)[nH]c1=O	none
COc1cc(C(CCN2CCCCC2)c2c(OC)cc(OC)c3c(C)cc(=O)oc23)cc(OC)c1OC (stereo not drawn)	MEKK2 WT-MEK5 141.0 | MEKK2wt confirm inactive | MEKK2mut confirm inactive | MEKK3-MEK5 inh inactive
Cc1cc(NC(=O)Cn2cnc3sccc3c2=O)no1	none (no result: MEKK2 WT-MEK5, MEKK3 PB1 HTS, MEKK2 mut-MEK5)
CC1(C)CC(=O)C2=C(C1)Nc1ncnn1C2c1cccs1 (stereo not drawn)	MEKK3 PB1 HTS 145.0 | MEKK2wt confirm inactive | MEKK2mut confirm inactive | MEKK3-MEK5 inh inactive
O=[N+]([O-])c1ccccc1S(=O)(=O)Nc1ccc2c(c1)OCCO2	none
CS(=O)(=O)c1ccc(Cl)c(NC(=O)CCNC(=O)c2ccco2)c1	none
C#CCOCCOCCOCCNc1nc(N2CCN(C(=O)[C@H]([C@@H](C)CC)n3cc([C@@H](N)Cc4ccc(O)cc4)nn3)CC2)nc(N2CCN(C(=O)[C@H]([C@@H](C)CC)n3cc([C@@H](N)CC(C)C)nn3)CC2)n1	MEKK2 WT-MEK5 139.0 | MEKK2wt confirm inactive | MEKK2mut confirm inactive | MEKK3-MEK5 inh inactive
Cc1[nH]nc(SCC(=O)Nc2ccc(C#N)cc2)c1[N+](=O)[O-]	MEKK3 PB1 HTS 133 | MEKK2wt confirm inactive | MEKK2mut confirm inactive | MEKK3-MEK5 inh inactive
CC(C)CCNC(=O)C(=O)NCc1ccccc1	MEKK3 PB1 HTS 49[inhibitor] | MEKK2wt confirm inactive | MEKK2mut confirm inactive | MEKK3-MEK5 inh inactive
O=C1CN2C(=Nc3ccc(Cl)cc3C2c2ccccc2)CN1 (stereo not drawn)	none
CC1(C)Cc2c(ccc3ccccc23)-c2nnc(-c3cccnc3)n21	MEKK2 WT-MEK5 -8.0[inhibitor], MEKK3 PB1 HTS 0.0[inhibitor] | MEKK2wt confirm inactive | MEKK2mut confirm inactive | MEKK3-MEK5 inh inactive
COc1ccc(C(=O)N/C(=C/c2cccs2)C(=O)NCCCn2ccnc2)cc1OC	none
CCc1ccc(NC(=O)C(=O)N/N=C(\C)CC(=O)Nc2ccc(OC)cc2)cc1	none
Cc1ccc(-c2nc3nc4ccccc4nc3n2Cc2ccco2)cc1	none
COc1ccc(/C=C2\SC(N3CCc4ccccc4C3)=NC2=O)cc1	MEKK3 PB1 HTS 131 | MEKK2wt confirm inactive | MEKK2mut confirm inactive | MEKK3-MEK5 inh inactive
Cc1occc1C(=O)NNC(=S)Nc1ccccc1C(F)(F)F	none
COCCN(C(=S)Nc1cccc(OC)c1)C1CCN(C(C)C)CC1	MEKK3 PB1 HTS 137 | MEKK2wt confirm inactive | MEKK2mut confirm inactive | MEKK3-MEK5 inh inactive
COC(=O)Nc1nn(Cc2ccccc2F)cc1Br	MEKK3 PB1 HTS 74[inhibitor] | MEKK2wt confirm inactive | MEKK2mut confirm inactive | MEKK3-MEK5 inh inactive
